According to PubChem BioAssay AID623980 (National Center for Advancing Translational Sciences (NCATS), 2012):
This is one part of the list. Calls come from the whole dose curve; as a rule, active = well fitted curve in the direction sought with a large enough effect; inactive = no such curve, though single readings can be large or run the other way.

Experiment: qHTS for Inhibitors of mutant isocitrate dehydrogenase 1 (IDH1): Cherrypicks Autofluorescence Interference;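 note: 0% = wells with normal resorufin and full inhibition = wells lacking resorufin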
Conditions: Resorufin detection reagent fluorescence interference, cell-free; series mostly up to 51.2 µM; inhibition of signal: at the top concentration
Source text: Readout Interference Assay for Inhibitors of IDH1 R132H and WT IDH1 Malignant glioblastomas (WHO grade IV), including primary and secondary glioblastomas, are among the most lethal with a median survival of one year, and unfortunately they are also the most prevalent type of brain tumors. By and large the standard of care of gliomas remains the use of the oral alkylating agent temozolomide and radiotherapy following surgical tumor resection. There is an urgent unmet medical need for novel therapeutics for gliomas. IDH mutations occur in up to 70% of grade II-IV secondary glioblastomas, and IDH1 R132H is the most prevalent mutation. […] Wild-type (WT) IDH1 catalyzes the conversion of isocitrate to a-ketoglutarate with the concomitant reduction of NADP+ to NADPH. In contrast, IDH1 R132H catalyzes the conversion of -ketoglutarate to 2-hydroxyglutarate (2-HG) with the concomitant oxidation of NADPH to NADP+ [5]. Recently, a second significant advancement for the field was the finding that IDH is an oncogene, and that its metabolic product 2-HG may contribute to the pathogenesis of IDH-mutated cancers. […] Although this link to cancer is tantalizing, the direct evidence of how 2-HG drives pathogenesis of gliomas and AML remains a subject of further research. The goal of this detection interference assay is to identify whether the potential small-molecule inhibitors of IDH1 R132H or WT IDH1 confound the fluorescence readout by interfering with the detection reagent. Inhibition of the detection reagent would lead to a decrease in observed fluorescence of the product resorufin relative to the DMSO control. Compounds were screened as concentration-titration series that ranged from 76 uM to 0.15 uM. NIH Molecular Libraries Probe Production Network [MLPCN] NIH Chemical Genomics Center [NCGC] MLSCN Grant: R03 DA032129 PI Name: Dr. Lenny Dang
Detection reagent buffer was dispensed into black, solid 1536-well plates at 9 microL/well in 20 mM Tris buffer, pH 7.5, containing final concentrations of 10 mM MgCl2, 20 mM NaCl, 0.05% BSA, 2 mM beta-ME, 0.008 mM NADPH, 1 mM alpha-ketoglutarate, and 0.008 mM resorufin. Then, 23 nL of compounds or DMSO were delivered to each well using a pin tool. The fluorescence intensity was monitored on an Envision plate reader at 590 nm (Ex 540, Em 590, bodipy mirror, 10 flashes). The %Activity was determined from the corrected fluorescence values. Resorufin at 0x was included to normalize %Activity of identified inhibitors; 0x resorufin values corresponded to 100%Activity (full inhibition), while 1x resorufin values were used to normalize 0%Activity (no inhibition). Concentration-response curves were fitted to the signals arising from the resulting fluorescence. The concentration-response curves were then classified based on curve quality (r2), response magnitude and degree of measured activity, and compounds were subsequently categorized based on their curve class. […] Keywords: Isocitrate dehydrogenase, IDH1, IDH1 R132H, 2-HG, 2-hydroxyglutarate, AML, glioma, MLSMR, MLPCN, NIH Roadmap, qHTS, NCGC

Inhibition of signal, inactive:
CCCc1[nH]nc2c1C(c1ccc(OC)c(Cn3nc(C)c(Br)c3C)c1)C(C#N)=C(N)O2 (centres undefined) -4.01%, O=C(NC(Nc1nc2ccc([N+](=O)[O-])cc2s1)(C(F)(F)F)C(F)(F)F)c1ccccc1 7.74%, CCC(C)(C)NC(=O)C(c1cccn1C)N(Cc1ccc(C)cc1)C(=O)Cn1nnc2ccccc21 (centres undefined) -2.24%, COc1cc(/C=C2/SC(=S)N(Cc3ccccc3)C2=O)cc(OC)c1O 2.53%, COC(=O)c1cccc(N(C(=O)c2ccco2)C(C(=O)NC2CCCC2)c2ccco2)c1 (centres undefined) 1.47%, CCCOc1ccc(C2c3c(-c4ccccc4O)n[nH]c3C(=O)N2Cc2cccnc2)cc1 (centres undefined) -5.36%, COC(=O)c1ccc(-c2c(-c3ccccc3)ncc3cc(OC)c(OC)cc23)cc1 5.32%, Cc1ccc2nc(N3C(=O)C(O)=C(C(=O)c4ccco4)C3c3cccc(O)c3)sc2c1 (centres undefined) 6.24%, Cc1cccc(N(C(=O)Cc2cccs2)C(C(=O)NC2CCCC2)c2ccsc2)c1 (centres undefined) -1.86%, CCCCOc1ccc(CN2C(=O)C(=O)c3cc(Br)cc(C)c32)cc1OC -4.85%, Cc1nc(C)c(C(=O)N(c2ccc(C)c(C)c2)C(C(=O)NCc2ccco2)c2ccccc2)s1 (centres undefined) 2.62%, COc1cc(/C=C2/C(=O)ON=C2C)ccc1OCc1ccccc1F 4.14%, COc1ccc(Cl)cc1-n1c(=S)sc2c(=O)n(-c3ccc(F)cc3)c(SCC(=O)O)nc21 -36.4%, CCCNc1ncnc2c1c(-c1ccccc1)cn2-c1ccc(OCC)cc1 -0.98%, Cc1nc(-c2ccc(Cl)cc2)sc1C(=O)CBr 2.34%, CC(C)(C)c1ccc(S(=O)(=O)Nc2ccc(O)c(Sc3nc4ccccc4s3)c2)cc1 -6.05%, C(=N/Nc1cc(N2CCOCC2)nc(N2CCOCC2)n1)/c1ccccc1 -4.67%, CC(C)N(C(=O)CSc1nc(COc2ccccc2)nc2ccccc12)C(C)C -7.76%, CCCCC(=O)NC(c1ccc(OC)c(OC)c1)c1ccc2cccnc2c1O (centres undefined) 7.47%, CCCc1nc2c(c(=O)c3ccccc3n2C)c(=O)n1C1CCCCCC1 -4.87%, CCOC(=O)c1ccc(N2C(=O)c3n[nH]c(-c4ccco4)c3C2c2ccc(O)cc2)cc1 (centres undefined) -3.39%, COc1ccc(C(CCN(Cc2ccc(OC)c(OC)c2)C(=O)CCl)c2ccccc2)cc1 (centres undefined) 3.98%, COc1ccc(/C=C2/SC(=O)N(CCCCCC(=O)Nc3ccccc3C(=O)O)C2=S)cc1 -2%, O=C1c2cccc3cccc(c23)C(=O)N1CCCCCc1n[nH]c(=S)o1 8.06%, N#CC1=C(N)C(C#N)(C#N)[C@H](c2ccsc2)[C@H]2COCC=C12 7.1%, Cc1ccc(-c2nn(-c3ccccc3)cc2/C=C2\SC(=S)N(CCCCCC(=O)O)C2=O)o1 0.67%, CC(C)Nc1nc(N(c2ccccc2)c2ccccc2)nc(-n2ccnc2)n1 3.09%, Cn1c(COc2ccc(Cl)cc2)nc2ccccc2c1=O -3.55%, COc1cc2c(-c3ccc4c(c3)OCO4)c(-c3ccsc3)oc(=O)c2cc1OC 2.12%, COc1ccc(/C=N/Nc2cc(N3CCOCC3)nc(C)n2)c(OC)c1 -13.2%, CCSc1nc2sc3c(c2c(=O)n1-c1ccc(C)cc1)CCN(C)C3 -9.92%, COc1ccc(C(C(=O)NC2CCCCC2)N(C(=O)c2snc(C(N)=O)c2N)c2ccccc2OC)cc1 (centres undefined) -1.26%, CCOC(=O)c1oc2c(CN3CCN(CCO)CC3)c(O)c(CC)cc2c(=O)c1-c1nc2ccccc2s1 -3.6%, Cc1ccc(Nc2nc(CSc3nnc(-c4ccncc4)n3-c3ccccc3C)cs2)cc1 10.4%
